According to PubChem BioAssay (NCATS):
Records with an inconclusive call do not appear. Where a call stands in place of a potency, no number is given. Calls of active or inactive are those of the source. Calls come from the whole dose curve; as a rule, active = well fitted activation curve with a large enough effect; inconclusive = small, poorly fitted or top-dose-only effect; inactive = flat fitted curve, though single readings scatter.

Molecular target: D(1A) dopamine receptor (Homo sapiens) (UniProt P21728)
Experiment: HTS Assay for Allosteric Agonists of the Human D1 Dopamine Receptor: Primary Screen for Agonists (AID 488981)
Conditions: Inducible HEK293 T-REx D1 cells, calcium-flux fluorescence, 180 s kinetic; series mostly up to 41.8 µM
Procedure, shortened: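 Calcium flux in an inducible, force-coupled HEK293 Trex D1 line (overnight at 30 C): agonist mode is the 180 s kinetic read after compound; potentiator mode is the following 180 s read after dopamine at EC20.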

D(1A) dopamine receptor (Homo sapiens), sequence (P21728 whole entry, looked up): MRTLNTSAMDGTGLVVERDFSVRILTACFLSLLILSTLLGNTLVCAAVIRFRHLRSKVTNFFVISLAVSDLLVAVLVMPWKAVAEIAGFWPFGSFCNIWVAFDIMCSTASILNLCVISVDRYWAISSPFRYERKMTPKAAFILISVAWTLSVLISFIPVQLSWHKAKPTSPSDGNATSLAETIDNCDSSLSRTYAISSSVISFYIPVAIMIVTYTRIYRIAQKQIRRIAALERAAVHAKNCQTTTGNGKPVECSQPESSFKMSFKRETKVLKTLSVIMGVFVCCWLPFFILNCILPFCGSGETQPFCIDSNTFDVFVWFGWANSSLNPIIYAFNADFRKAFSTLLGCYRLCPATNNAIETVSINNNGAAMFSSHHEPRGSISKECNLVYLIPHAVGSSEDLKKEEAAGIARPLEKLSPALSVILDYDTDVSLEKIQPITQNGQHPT

Structure (SMILES) | Potency
CN1CCN2c3ccccc3Cc3ccccc3C2C1 (centres undefined) | inactive
CCOC(=O)Nc1ccc(NCc2ccc(F)cc2)nc1N | inactive
NC(CO)C(=O)NNCc1ccc(O)c(O)c1O (centres undefined) | inactive
CC(CCc1ccc(O)cc1)NCCc1ccc(O)c(O)c1 (centres undefined) | inactive
OCCN1CCN(CCCN2c3ccccc3Sc3ccc(C(F)(F)F)cc32)CC1 | inactive
CCN1CCCC1CNC(=O)c1cc(S(=O)(=O)CC)c(N)cc1OC (centres undefined) | inactive
COc1ccccc1OCCNCC(O)COc1cccc2[nH]c3ccccc3c12 (centres undefined) | inactive
O=c1c(O)c(-c2ccc(O)c(O)c2)oc2cc(O)cc(O)c12 | inactive
COc1cc2nc(N3CCN(C(=O)c4ccco4)CC3)nc(N)c2cc1OC | inactive
CN(C)C(=O)C(CCN1CCC(O)(c2ccc(Cl)cc2)CC1)(c1ccccc1)c1ccccc1 | inactive
CC12CC3CC(C)(C1)CC(N)(C3)C2 | inactive
Cc1cnc(C(=O)NCCc2ccc(S(=O)(=O)NC(=O)NC3CCCCC3)cc2)cn1 | inactive
Cc1cn([C@H]2C[C@H](N=[N+]=[N-])[C@@H](CO)O2)c(=O)[nH]c1=O | inactive
COc1ccc(CCN(C)CCCC(C#N)(c2ccc(OC)c(OC)c2)C(C)C)cc1OC (centres undefined) | inactive
NCCCCCC(=O)O | inactive
CC(COc1ccccc1)N(CCCl)Cc1ccccc1 (centres undefined) | inactive
O=C1Cc2cc(CCN3CCN(c4nsc5ccccc45)CC3)c(Cl)cc2N1 | inactive
CN(C)CCCN1c2ccccc2CCc2ccc(Cl)cc21 | inactive
CC[N+](CC)(CC)CCOc1cccc(OCC[N+](CC)(CC)CC)c1OCC[N+](CC)(CC)CC | inactive
